# The list is not random: actives were taken first. Their share in the collection is about 3.5%.
# KCNK9 inh: blocks the human KCNK9 two-pore domain potassium channel. Q9NPC2. 310,000 tested, 1.2% active. HEK293 KCNK9, FluxOR thallium flux fluorescence; active compounds read low. AID 488922. B-score at 10 µM;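 active = ratio B-score over 3 SD below the library mean, with starting fluorescence within 5 SD of its mean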;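 also: negative B-score means less thallium flux so channel inhibition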
# KCNK3 block: human KCNK3 channel inhibition, primary screen | O14649 | CHO-KCNK3 thallium flux, FluxOR fluorescence; active compounds read low | B-score at 10 µM | 340,000 tested, 0.84% active | AID 602410;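 active = B-score under library mean minus 4 SD, starting fluorescence ratio at most library mean plus 5 SD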;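 also: more negative B-score means stronger inhibition of thallium flux through KCNK3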
# TMEM16A act: activators or potentiators of mouse TMEM16A chloride channel | Q8BHY3 | HEK293 TMEM16A/YFP-H148Q/I152L, iodide quench fluorescence; active compounds read low | B-score at 10 µM | 340,000 tested, 0.3% active;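 active = fluorescence-ratio B-score plate-corrected deviation score at least 3 library SD below zero, with starting fluorescence score within 5 deviations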;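 also: channel opened by trigger with iodide after compound preincubation; score built on the fluorescence ratio of max minus min over baseline; more negative score means more quench and so TMEM16A activation or potentiation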
# Target sequence (Q8BHY3 whole entry, looked up): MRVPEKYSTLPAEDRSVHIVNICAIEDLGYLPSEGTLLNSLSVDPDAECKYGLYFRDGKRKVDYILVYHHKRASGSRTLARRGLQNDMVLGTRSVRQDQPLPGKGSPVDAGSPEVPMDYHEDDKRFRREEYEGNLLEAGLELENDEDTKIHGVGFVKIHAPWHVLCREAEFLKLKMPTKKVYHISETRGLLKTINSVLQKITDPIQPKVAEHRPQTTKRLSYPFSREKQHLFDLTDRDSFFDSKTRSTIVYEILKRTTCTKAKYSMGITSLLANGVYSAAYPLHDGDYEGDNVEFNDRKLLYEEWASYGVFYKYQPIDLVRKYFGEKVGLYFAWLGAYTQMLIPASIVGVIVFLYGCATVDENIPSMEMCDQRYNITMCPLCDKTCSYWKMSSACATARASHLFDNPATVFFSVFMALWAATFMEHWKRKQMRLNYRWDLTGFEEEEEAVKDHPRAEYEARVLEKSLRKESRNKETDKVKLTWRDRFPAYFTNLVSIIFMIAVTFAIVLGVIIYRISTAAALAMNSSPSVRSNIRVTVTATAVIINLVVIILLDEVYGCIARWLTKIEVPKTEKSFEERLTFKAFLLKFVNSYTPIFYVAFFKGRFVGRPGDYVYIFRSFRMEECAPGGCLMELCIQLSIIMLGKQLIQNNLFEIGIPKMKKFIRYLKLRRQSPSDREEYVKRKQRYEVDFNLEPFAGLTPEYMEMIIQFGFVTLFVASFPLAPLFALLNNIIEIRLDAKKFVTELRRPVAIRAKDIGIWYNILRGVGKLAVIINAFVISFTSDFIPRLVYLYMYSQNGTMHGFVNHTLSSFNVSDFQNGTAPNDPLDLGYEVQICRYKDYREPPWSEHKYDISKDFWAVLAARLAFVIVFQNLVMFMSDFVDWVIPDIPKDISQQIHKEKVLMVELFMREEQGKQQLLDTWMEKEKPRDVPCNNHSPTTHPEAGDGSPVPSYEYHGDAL
# Kir21 block: blocks the mouse Kir2.1 inward-rectifier potassium channel | HEK293-Kir2.1, FluxOR thallium flux fluorescence; active compounds read low | AID 1672 | 310,000 tested, 0.85% active | P35561 | B-score at 10 µM;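 active = fluorescence ratio B-score at or below minus 3 SD of library scores, with starting-brightness B-score within 2 SD, cut at about -4.2 in these data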;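 also: channel flux triggered by added potassium and thallium sulfate stimulus; B-score of peak minus minimum fluorescence over baseline after thallium stimulus; more negative B-score means stronger Kir2.1 block with less thallium influx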
# ANO1 block: inhibitors of mouse TMEM16A calcium-activated chloride channel | Q8BHY3 | HEK293 TMEM16A/YFP iodide influx fluorescence, ionomycin | normalized B-score (activity score, 25-100; higher = stronger inhibition) at 10 µM | 310,000 tested, 1.2% active | AID 588511;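 active = ratio plate-corrected score three or more library SD toward inhibition, starting fluorescence score within five deviations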;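 also: score derived from kinetic fluorescence span divided by baseline fluorescence per well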
# KCNK9 inh conf: human KCNK9 inhibitor confirmation; HEK293 KCNK9 cells, FluxOR thallium flux fluorescence; 4,900 tested, 43% active; inhibition, % at 10 µM; AID 492992; shares compounds with KCNK9 inh;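 active = thallium signal inhibited by more than 5 SD of the compound-free buffer control wells, on both duplicate plates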;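 also: 0% = assay buffer control wells without compound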
# Kir21 sel: mouse Kir2.1 off-target activity of KCNK9 modulators. shares compounds with KCNK9 inh. Kir2.1 cells, FluxOR thallium flux fluorescence. inhibition, % at 10 µM. 4,900 tested, 4% active;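 active = thallium signal drop more than 5 SD beyond the mean of the no-compound control wells, seen in both duplicate plates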;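 also: signal is fluorescence rise after thallium addition divided by baseline fluorescence; plate controls were assay buffer only for no effect and full block by chlorpromazine control for full effect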
# KCNK9 uninduced: second check of KCNK9 modulator effects in non-induced HEK293 cells; shares compounds with KCNK9 inh; FluxOR thallium flux; inhibition, % at 10 µM; 4,900 tested, 40% active; AID 492997;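 active = thallium signal drop beyond 5 SD of the untreated control mean, on both duplicate plates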;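 also: plate controls were buffer only IC0 wells for no effect and SID17386958 at its maximal inhibitory level for full effect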
# Starred values were filed as active, the others as inactive; i = inactive; / = no result given.
SMILES,KCNK9 inh,KCNK3 block,TMEM16A act,Kir21 block,ANO1 block,KCNK9 inh conf,Kir21 sel,KCNK9 uninduced
CCN1/C(=C/C=C/C=C/c2sc3ccccc3[n+]2CC)Sc2ccccc21,i,/,/,-3.9,i,/,/,/
c1ccc2nc(N3CCOCC3)c(N3CCCC3)nc2c1,/,i,i,/,/,/,/,/
Cc1cccc(CN2CCN(C(=O)c3cccc4ccccc34)CC2)c1,i,i,i,-0.7,i,i,i,i
COc1ccccc1/C=C/C=N/N1CCN(Cc2ccc(Cl)cc2)CC1,i,i,i,0.01,i,i,i,i
COc1ccc(OC)c(/C=N/c2c(-c3ccc(O)c(OC)c3)nc3ccccn23)c1,-14*,i,i,1.3,i,i,i,i
O=C(NC(=S)NC1CCCC1)c1ccccc1,i,i,i,-0.03,i,/,/,/
Cc1ccc(S(=O)(=O)N2CC3CCCN3c3ccc(C(F)(F)F)cc32)cc1 (configuration not stated),-19*,i,i,-2.3,i,66%*,i,40%*
CCOC(=O)[C@@H]1[C@H]2COc3ccccc3[C@H]2N2C(=O)N(c3ccc(C(F)(F)F)cc3)C(=O)[C@]12C,-8.6*,i,i,-0.6,i,52%*,i,34%*
CC(C)(C)NC(=O)CN(C(=O)CN1C(=O)C(=O)c2ccccc21)C(C)(C)C,i,i,i,1.2,i,/,/,/
CN(C(=O)CSc1nc2ccc(Br)cc2c(=O)n1Cc1ccco1)C1CCS(=O)(=O)C1 (configuration not stated),i,i,i,1.2,i,/,/,/
O=C(CSCc1cnn(-c2ccccc2)c1-n1cccc1)NCc1cccs1,i,i,i,-6.3*,i,i,i,i
O=C(Nc1ccccc1)C1=C[C@H](C2CCCCC2)C[C@H](OCc2ccc(CO)cc2)O1,i,i,i,-1.8,i,/,/,/
Oc1ccc(N2CCN(C(=S)NCCc3ccccc3)CC2)cc1,i,i,i,0.05,i,/,/,/
CCn1cc(CCCC(=O)NCc2ccc(OC)cc2)c2ccccc21,i,i,i,-2.5,i,i,i,i
O=C(C1CCN(S(=O)(=O)c2cnc[nH]2)CC1)N1CCN(c2ccc([N+](=O)[O-])cc2)CC1,i,i,i,0.25,i,/,/,/
CCOC(=O)c1c(-c2cccc([N+](=O)[O-])c2)csc1NC(=O)C1CC1,-8.3*,i,i,-0.76,i,24%*,i,24%*
COc1ccc(CC(=O)Nc2nnc(C)s2)cc1,i,i,i,-2,i,/,/,/
Cc1ccc(S(=O)(=O)N2CCCCC2)cc1NC(=O)COC(=O)Cc1ccc(Cl)cc1,i,i,i,-0.54,i,i,i,i
O=C(NCC(c1ccco1)N1CCc2ccccc2C1)c1cccc(Br)c1 (configuration not stated),-12*,i,i,-0.38,i,i,i,26%*
O=S(=O)(Cc1cc(Sc2ccc(Cl)cc2)nc(-c2ccccc2)n1)c1ccccc1,-8.5*,i,i,1.6,i,i,i,32%*
O=C(CN(C(=O)c1cccc([N+](=O)[O-])c1)C1CCCCC1)Nc1ccc(Cl)c([N+](=O)[O-])c1,i,i,i,2,i,/,/,/
COCCN1C(=O)/C(=C/c2ccc(Oc3ccc([N+](=O)[O-])cn3)c(OC)c2)SC1=Nc1ccccc1,i,i,i,1.6,i,i,i,i
CCc1c(C)sc(NC(=O)Cc2ccccc2C)c1C(=O)N1CCOCC1,i,i,i,1.5,i,/,/,/
CCOc1cc(/C=C2\C(=O)N(Cc3ccc(C)cc3)C(C)=C2C(=O)OC)ccc1O,-11*,i,i,-0.95,i,41%*,i,32%*
COC(=O)CSC1=C(C#N)C(c2ccc(C)o2)CC(=O)N1 (configuration not stated),i,i,i,-0.94,i,/,/,/
SMILES,KCNK9 inh,KCNK3 block,TMEM16A act,Kir21 block,ANO1 block,KCNK9 inh conf,Kir21 sel,KCNK9 uninduced
O=C(OCC(=O)N1CCc2ccccc21)c1c2c(nc3ccccc13)CCCC2,-13*,i,i,-2.6,i,53%*,i,i
O=C(CN1C(=O)NC2(CCCC2)C1=O)NCCc1ccccc1,/,i,i,/,/,/,/,/
O=[N+]([O-])C1C(c2ccccc2)=NOC1c1ccccc1O (configuration not stated),i,i,i,0.03,i,/,/,/
Cc1ccc(CSc2sc(C(=O)c3ccccc3)c(N)c2C#N)cc1,-9*,i,i,0.14,i,36%*,i,42%*
CCOc1cccc(C(=O)NC(=S)Nc2cccc(C)c2)c1,i,i,i,-0.8,i,/,/,/
Cc1c(C(=O)Nc2ccc(OC(F)(F)F)cc2)sc2nc3n(c(=O)c12)CCC3,i,i,i,0.19,i,/,/,/
COc1cc(C(=O)NCCCNc2ccc([N+](=O)[O-])cc2)cc(OC)c1OC,i,i,i,-0.14,i,/,/,/
CCN(CC(=O)NCc1ccc(F)cc1)C(=O)C1CCN(S(=O)(=O)c2ccc(C(C)C)cc2)CC1,/,i,i,/,/,/,/,/
O=C(O)CCSCC(=O)Nc1c(C(=O)C2CC2)oc2ccccc12,i,i,i,-0.62,i,/,/,/
CCn1nc(C)c(NC(=O)c2cnn3c(C(F)F)cc(-c4ccccc4)nc23)c1C,i,i,i,0.16,i,/,/,/
O=C(CCl)N(c1ccccc1)c1c[nH]c2ccccc12,i,i,i,-0.22,i,/,/,/
CC1CC(C)CN(C(=O)CCCNC(=O)c2ccc(Cl)cc2)C1 (configuration not stated),i,i,i,0.61,i,/,/,/
COc1ccc(N2CSC3=C(C#N)C(c4cccc(OC)c4OC)CC(=O)N3C2)cc1 (configuration not stated),i,i,i,0.34,i,/,/,/
CCN(CC)C(=O)[C@H]1CC(CC(=O)NC(C)(C)C)C(=O)N2CCc3c([nH]c4ccccc34)[C@]12C (some centres not stated),/,i,/,/,/,/,/,/
O=C(CCSc1ccccc1Cl)Nc1cccc([N+](=O)[O-])c1,i,i,i,1.8,i,i,i,30%*
COc1ccc(Br)cc1C(=O)Nc1cccc(-c2nnc(-c3ccco3)o2)c1,-12*,i,i,0,i,60%*,i,i

# High-throughput results (PubChem BioAssay)
